# RORgamma inh: ROR gamma (mouse) transcription inhibition; Potency, µM (doses to about 53.6 µM), without a hit: top-dose activity change, negative = inhibition, most hits filed as inhibitors; P51450; AID 2551; 310,000 compounds, 5.4% hits; Drosophila S2 Gal4-RORgamma UAS-luciferase reporter, 20 h; also: nearly all actives have a fitted effect of over 60% in size
#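 Luminescence from a UAS-regulated Photinus luciferase reporter in stably transfected Drosophila Schneider cells is measured; decreased signal marks ROR gamma inhibition. Fusion expression is induced by 700 uM copper sulfate for 20 hr.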
# 12-LOX inh: blocks human arachidonate 12S-lipoxygenase | Potency, µM (top dose mostly 108 µM), without a hit: at the top dose activity change, negative = inhibition, most hits filed as inhibitors | purified 12hLO, xylenol orange hydroperoxide absorbance | 580,000 compounds, 1.1% hits | AID 1671190 | P18054
# Target sequence (P18054 whole entry, looked up): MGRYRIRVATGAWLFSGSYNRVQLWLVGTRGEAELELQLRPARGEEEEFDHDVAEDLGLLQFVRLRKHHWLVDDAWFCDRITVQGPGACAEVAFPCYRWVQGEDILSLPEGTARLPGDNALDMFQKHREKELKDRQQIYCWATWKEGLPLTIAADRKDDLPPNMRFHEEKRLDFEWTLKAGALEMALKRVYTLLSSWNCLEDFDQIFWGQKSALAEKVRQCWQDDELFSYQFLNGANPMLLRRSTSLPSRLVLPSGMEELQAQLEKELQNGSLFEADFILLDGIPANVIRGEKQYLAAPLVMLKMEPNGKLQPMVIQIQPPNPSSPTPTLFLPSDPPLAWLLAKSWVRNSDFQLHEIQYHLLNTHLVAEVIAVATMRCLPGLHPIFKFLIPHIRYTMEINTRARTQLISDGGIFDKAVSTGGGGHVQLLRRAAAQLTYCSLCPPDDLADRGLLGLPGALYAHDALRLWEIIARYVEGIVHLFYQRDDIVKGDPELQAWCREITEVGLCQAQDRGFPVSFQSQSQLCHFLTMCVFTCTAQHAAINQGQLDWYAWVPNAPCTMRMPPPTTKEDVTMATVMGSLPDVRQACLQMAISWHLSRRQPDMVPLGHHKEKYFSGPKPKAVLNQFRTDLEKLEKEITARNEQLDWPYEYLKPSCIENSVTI
#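 Hydroperoxide product was detected by ferrous iron/xylenol orange as the 573 to 405 nm absorbance ratio. Arachidonic acid at 40 uM (final) was turned over for 30 min at room temperature by 150 nM human 12hLO, pH 7.0 Hepes buffer, after 15 min compound preincubation.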
# ELG1 repair inh: blocks ELG1-dependent DNA repair in HEK293T cells; HEK293T ELG1-luciferase reporter, luminescence, 16 h; DNA damage induced by 5-fluorouridine; 330,000 compounds, 2.3% hits; AID 504467; Potency, µM (doses to about 46.1 µM), without a hit: top-dose activity change, negative = inhibition, most hits filed as inhibitors; also: nearly all actives have a fitted effect of over 55% in size
#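 HEK293T cells expressing luciferase-tagged ELG1 (2,000/well) received 5-Fluorouridine plus compound or DMSO for 16 hr at 37 °C. Luciferase was read by ONE-Glo luminescence after 30 min at room temperature.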
# VP16 counter: inhibits Gal4-VP16 luciferase reporter, ROR gamma counter-screen. Potency, µM (top dose mostly 53.6 µM), for inactives: top-dose activity, negative = inhibition, most hits filed as inhibitors. 310,000 compounds, 3.5% hits. AID 2546. Drosophila S2 Gal4-VP16 UAS-luciferase, luminescence, 20 h;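 also: Gal4-VP16 expression switched on by copper sulfate through the metallothionein promoter; nearly all actives have a fitted effect of over 50% in size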
# TDP1 cell noCPT: qHTS for Inhibitors of human tyrosyl-DNA phosphodiesterase 1 (TDP1): qHTS in cells in absence of CPT; AID 686978, 2013; Potency, µM (series often up to 46.2 µM), inactives show at the top dose activity change, negative = growth inhibition, hits mostly inhibitors; 420,000 compounds, 15% hits; DT40 Tdp1-/- hTDP1 cells, no CPT, ATP luminescence, 48 h; also: nearly all actives have a fitted effect of over 55% in size
#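 Seeded 400 DT40-hTDP1 cells/well (vehicle DMSO, no 20 nM CPT); pinned compounds; ≥48 hr at 37 °C; CellTiter-Glo luminescence as viability measure.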
# TDP1 cell CPT: growth inhibition of DT40 Tdp1-/-;hTDP1 cells with camptothecin (screen for TDP1 inhibitors); 420,000 compounds, 12% hits; AID 686979; chicken DT40 Tdp1-/-;hTDP1 cells + 20 nM CPT, ATP luminescence, 48 h; Potency, µM (highest dose often 46.2 µM), for the others: top-dose activity change, negative = growth inhibition, usual class: inhibitors; also: nearly all actives have a fitted effect of over 55% in size
#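 Chicken DT40 Tdp1-/- cells complemented with human TDP1, 400 cells/well, exposed to compounds plus 20 nM camptothecin for at least 48 h at 37 C; viability read as ATP content by CellTiter-Glo luminescence.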
# * = called active by the depositor; ? = inconclusive; · = no result shown; [ ] = dose if it differs, or a comment. Compounds with a hit are over-represented: about 15% of the library has one in this group of screens. Calls follow the shape of the dose curve; as a rule, active = well fitted curve in the direction sought with a large enough effect; inconclusive = small, poorly fitted or top-dose-only effect, or another doubt; inactive = no such curve, though single readings can be large; an effect the other way counts as inactive or inconclusive. % is scaled to controls: 0 for no effect and ±100 for the full control effect; potency is read from the fitted curve at half-maximal effect.
SMILES,RORgamma inh,12-LOX inh,ELG1 repair inh,VP16 counter,TDP1 cell noCPT,TDP1 cell CPT
O=C(NCC1CC1)c1nc2c(o1)CCN(Cc1cccc(O)c1)CC2,·,17%[176 µM],·,·,·,·
O=C(OCn1nnc2ccccc2c1=O)C1COc2ccccc2O1 (configuration not stated),39%,-3%,-13%,-11%[0.365 µM],1%,-17%
COc1ccc(C(=O)N2CCC3(CC2)CCC(O)(CN(C)C)CC3)cc1,·,58%,·,·,·,·
COc1ccc(Nc2nc(N3CCOCC3)nc(N3CCOCC3)n2)c(OC)c1,27%,4%,?,-7%,-8%,?
CC(NC(=O)C(C)(C)C)C1CC1 (configuration not stated),·,3%,·,·,·,·
Cc1ncc(-c2ccc(F)cc2)c(C2CCCN(Cc3cccc(O)c3)C2)n1 (configuration not stated),·,-2%,·,·,21µM*,?
CCN1C(=NCC2CC2)N[C@@H](c2ccccc2)C(C(=O)OC)=C1C,-39%,?,27%,-2%,?,?
COc1cccc(-c2nc3cc4c(cc3cc2CN(C(=O)c2csc(C)n2)C2CC2)CCC4)c1OC,·,10%,·,·,23µM*,-12%[9.04 µM]
Oc1[nH]c2ccccc2c1N=NC(=S)N1CCOCC1,0.1µM*,·,?,2.8µM*,1.5µM*,1.6µM*
CSC1=N/C(=C\c2cc(C(C)(C)C)c(O)c(C(C)(C)C)c2)C(=O)S1,·,-67%,·,·,·,·
O=C1C=C(c2n[nH]nc2-c2ccccc2)C[C@@H](c2ccc(F)cc2)C1,·,89%,·,·,16µM*,?
Cc1cccc(OCCOC(=O)c2ccc3nccnc3c2)c1,·,21%,·,·,·,·
FC(F)(F)c1cccc(-c2cncc(N3CCN(CCN4CCCC4)CC3)n2)c1,·,-25%,·,·,16µM*,23µM*
COc1ccc(CCNC(=O)CSCc2nc(-c3cccc(C)c3)oc2C)cc1OC,·,2%,·,·,?,21µM*
CCN1c2cc(C(=O)Nc3cc(F)ccc3F)ccc2C(=O)N2CCCCCC21 (configuration not stated),·,23%,·,·,·,·
Nc1cccn2nc(-c3ccccc3)nc12,·,1%,·,·,·,·
O=c1[nH]c(Cc2ccccn2)nc2scc(-c3ccccc3Cl)c12,6.3µM*,?,?,11µM*,?,8%
Cc1oc(-c2cccs2)nc1CC(=O)Nc1ccc(F)cc1Cl,·,-11%,·,·,·,·
Cc1cccc(-n2ncc3c(Nc4c(C)cc(C)cc4C)ncnc32)c1,·,-14%,·,·,4.6µM*,3.3µM*
CC(=O)C1=CCC(c2ccc(F)cc2)N(S(=O)(=O)c2ccc(C)cc2)C1 (configuration not stated),·,?,·,·,18µM*,?
